Reference: PMC8384837, “Expanding the binding specificity for RNA recognition by a PUF domain”

How the values were obtained:
Assay in all cases: yeast three-hybrid, YBZ-1, SC-Leu-His + 0.5 mM 3-AT, 4 days
Conditions in all cases: tags: N-Gal4 AD-HA kept; label: inside an RPR1-promoter hybrid RNA with tandem MS2 sites; ssRNA
PUM1 PUF domain R5-MRR = PUM1 PUF domain R5-MRR (Homo sapiens, UniProt Q14671 828-1176, C1007M;Q1011R)
Outline: (§1)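 The interaction score is the log change in variant frequency from input to selection. Scores were computed in log2 with a pseudocount of 1 for absent variants, using Illumina sequencing of PCR-amplified repeat regions. The input came from four days on SC-Leu and the selection from four days on SC-Leu-His + 0.5 mM 3-AT. The cells were strain YBZ-1 (LexA–MS2 coat fusion, HIS3 reporter) co-expressing Pumilio-1 PUF domain libraries and matching RNA elements from a centromeric plasmid.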

PUM1 PUF domain R3-EFL = PUM1 PUF domain R3-EFL (Homo sapiens, UniProt Q14671 828-1176, C935E;R936F;Q939L)
Outline: as §1

PUM1 PUF domain R1-YSR = PUM1 PUF domain R1-YSR (Homo sapiens, UniProt Q14671 828-1176, S863Y;R864S;Q867R)
Outline: as §1

PUM1 PUF domain R5-CQR = PUM1 PUF domain R5-CQR (Homo sapiens, UniProt Q14671 828-1176, R1008Q;Q1011R)
Outline: as §1

PUM1 PUF domain R2-LFC = PUM1 PUF domain R2-LFC (Homo sapiens, UniProt Q14671 828-1176, N899L;Y900F;Q903C)
Outline: as §1

PUM1 PUF domain R3-IWS = PUM1 PUF domain R3-IWS (Homo sapiens, UniProt Q14671 828-1176, C935I;R936W;Q939S)
Outline: as §1

Sequence: GGCUAGAACUAGUGGAUCCCCCGGCGCCCGGCGGCUCGAGCCCGGGUAAGUGUAAAUAGUCUGCAUGCCGCCGGGCGCCAUGCCUGCAGGUCGACUCUAGAAAACAUG
- binding signal (PUM1 PUF domain R5-MRR): 1.43 log2 enrichment (interaction score)
- binding signal (PUM1 PUF domain R3-EFL): 5.34 log2 enrichment (interaction score)

Sequence: GGCUAGAACUAGUGGAUCCCCCGGCGCCCGGCGGCUCGAGCCCGGGUAAGUGUCAAUAGUCUGCAUGCCGCCGGGCGCCAUGCCUGCAGGUCGACUCUAGAAAACAUG
- binding signal (PUM1 PUF domain R5-MRR): 4.14 log2 enrichment (interaction score)

Sequence: GGCUAGAACUAGUGGAUCCCCCGGCGCCCGGCGGCUCGAGCCCGGGUAAGUGUAAAUUGUCUGCAUGCCGCCGGGCGCCAUGCCUGCAGGUCGACUCUAGAAAACAUG
- binding signal (PUM1 PUF domain R1-YSR): 5.97 log2 enrichment (interaction score)

Sequence: GGCUAGAACUAGUGGAUCCCCCGGCGCCCGGCGGCUCGAGCCCGGGUAAGUGUAAAUCGUCUGCAUGCCGCCGGGCGCCAUGCCUGCAGGUCGACUCUAGAAAACAUG
- binding signal (PUM1 PUF domain R1-YSR): 4.84 log2 enrichment (interaction score)

Sequence: GGCUAGAACUAGUGGAUCCCCCGGCGCCCGGCGGCUCGAGCCCGGGUAAGUGUGAAUAGUCUGCAUGCCGCCGGGCGCCAUGCCUGCAGGUCGACUCUAGAAAACAUG
- binding signal (PUM1 PUF domain R5-CQR): 0.8 log2 enrichment (interaction score)

Sequence: GGCUAGAACUAGUGGAUCCCCCGGCGCCCGGCGGCUCGAGCCCGGGUAAGUGUUAAUAGUCUGCAUGCCGCCGGGCGCCAUGCCUGCAGGUCGACUCUAGAAAACAUG
- binding signal (PUM1 PUF domain R5-CQR): 3.55 log2 enrichment (interaction score)

Sequence: GGCUAGAACUAGUGGAUCCCCCGGCGCCCGGCGGCUCGAGCCCGGGUAAGUGUAAAAAGUCUGCAUGCCGCCGGGCGCCAUGCCUGCAGGUCGACUCUAGAAAACAUG
- binding signal (PUM1 PUF domain R2-LFC): 3.16 log2 enrichment (interaction score)

Sequence: GGCUAGAACUAGUGGAUCCCCCGGCGCCCGGCGGCUCGAGCCCGGGUAAGUGUAAGUAGUCUGCAUGCCGCCGGGCGCCAUGCCUGCAGGUCGACUCUAGAAAACAUG
- binding signal (PUM1 PUF domain R3-IWS): 6.08 log2 enrichment (interaction score)
